# Data: PubChem BioAssay AID1159580 (chemical genetic matrix, 2015)
# In all, about 5,500 compounds went through this assay and about 2,000 (36%) were called active. About 18% were inconclusive and are not listed. Some of the results follow. Unmarked numbers belong to inactive results. Rule as the data show it: active = normalized growth mostly below about 0.91 (no sharp cut-off); inconclusive = no clear call, values can overlap the other calls; inactive = mostly above about 0.92.
# Assay: chemical genetic growth profiling, strain panel (AID 1159580);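 also: tested at 20 µM; growth read once vehicle control cultures reached saturation at 30 °C; 1 = growth at the plate median or of vehicle wells; lower values mean less growth of the strain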
# Conditions: S. cerevisiae deletion strains, growth OD
# [1] = locus YMR307W, strain GAS1, hits give low values
# [2] = locus YNL322C, strain KRE1, hits give low values
smiles,measurement,setting,value
NC(N)=NCc1cccc(I)c1,normalized growth,"locus YAL040C, strain CLN3, hits give low values",0.995
same,normalized growth,"locus YCL061C, strain MRC1 (second series), hits give low values",0.991
same,normalized growth,"locus YDR150W, strain NUM1, hits give low values",1.01
same,normalized growth,"locus YDR363W, strain ESC2, hits give low values",1
same,normalized growth,"locus YER002W, strain NOP16, hits give low values",1
same,normalized growth,[1],0.997
same,normalized growth,"locus YNL128W, strain TEP1, hits give low values",1.02
same,normalized growth,"locus YNL175C, strain NOP13, hits give low values",1.01
same,normalized growth,"locus YNL197C, strain WHI3, hits give low values",0.987
same,normalized growth,"locus YNL224C, strain SQS1, hits give low values",1.01
same,normalized growth,[2],0.982
same,normalized growth,"locus YOR083W, strain WHI5 (second series), hits give low values",0.99
same,normalized growth,"locus YPL055C, strain LGE1, hits give low values",1.02
C=C(C)C1Cc2c(ccc(C(=O)O)c2O)O1 (stereo not drawn),normalized growth,"locus YBR021W, strain FUR4, hits give low values",0.931
same,normalized growth,"locus YBR229C, strain ROT2, hits give low values",0.984
same,normalized growth,"locus YCL029C, strain bik1, hits give low values",0.979
same,normalized growth,"locus YDL035C, strain GPR1, hits give low values",1.03
same,normalized growth,"locus YDL074C, strain BRE1, hits give low values",1.02
same,normalized growth,"locus YDL101C, strain DUN1, hits give low values",1.02
same,normalized growth,"locus YDL134C, strain PPH21, hits give low values",1.03
same,normalized growth,"locus YDL185W, strain tfp1, hits give low values",0.86 (active)
same,normalized growth,"locus YDL192W, strain arf1, hits give low values",0.965
same,normalized growth,"locus YDR101C, strain arx1, hits give low values",0.954
same,normalized growth,"locus YDR162C, strain NBP2, hits give low values",1.03
same,normalized growth,"locus YDR318W, strain mcm21, hits give low values",0.963
same,normalized growth,"locus YDR388W, hits give low values",0.953
same,normalized growth,"locus YDR502C, strain sam2, hits give low values",0.979
same,normalized growth,"locus YEL061C, strain CIN8, hits give low values",0.991
same,normalized growth,"locus YER110C, hits give low values",0.944
same,normalized growth,"locus YER155C, strain BEM2, hits give low values",0.946
same,normalized growth,"locus YER167W, strain BCK2, hits give low values",1
same,normalized growth,"locus YGL078C, strain dbp3, hits give low values",0.932
same,normalized growth,"locus YGL086W, strain mad1, hits give low values",0.982
same,normalized growth,"locus YGL248W, strain PDE1, hits give low values",1
same,normalized growth,"locus YGR135W, strain pre9, hits give low values",0.969
same,normalized growth,"locus YGR252W, strain gcn5, hits give low values",0.871
same,normalized growth,"locus YHR030C, strain SLT2, hits give low values",0.982
same,normalized growth,"locus YHR079C, strain IRE1 (second series), hits give low values",0.948
same,normalized growth,"locus YHR094C, strain hxt1, hits give low values",0.944
same,normalized growth,"locus YHR129C, strain ARP1, hits give low values",0.993
same,normalized growth,"locus YHR200W, strain rpn10, hits give low values",0.958
same,normalized growth,"locus YIL066C, strain RNR3, hits give low values",1.03
same,normalized growth,"locus YIL073C, strain SPO22, hits give low values",1.05
same,normalized growth,"locus YIL125W, strain kgd1, hits give low values",0.91 (active)
same,normalized growth,"locus YIR030C, strain dcg1, hits give low values",0.957
same,normalized growth,"locus YJL095W, strain BCK1, hits give low values",1.04
same,normalized growth,"locus YJL134W, strain LCB3, hits give low values",0.979
same,normalized growth,"locus YJL168C, strain set2, hits give low values",0.946
same,normalized growth,"locus YJL187C, strain SWE1 (second series), hits give low values",1.02
same,normalized growth,"locus YJR043C, strain POL32, hits give low values",1.02
same,normalized growth,"locus YJR075W, strain HOC1, hits give low values",1.01
same,normalized growth,"locus YKL009W, strain mrt4, hits give low values",0.865 (active)
same,normalized growth,"locus YKL068W, hits give low values",0.91 (active)
same,normalized growth,"locus YKL085W, strain MDH1 (second series), hits give low values",0.931
same,normalized growth,"locus YKL085W, strain MDH1, hits give low values",0.931
same,normalized growth,"locus YKL190W, strain CNB1, hits give low values",0.998
same,normalized growth,"locus YKR001C, strain vps1, hits give low values",0.901
same,normalized growth,"locus YLR039C, strain RIC1, hits give low values",1.07
same,normalized growth,"locus YLR058C, strain SHM2, hits give low values",1
same,normalized growth,"locus YLR102C, strain apc9, hits give low values",0.942
same,normalized growth,"locus YLR262C, strain YPT6, hits give low values",1.08
same,normalized growth,"locus YLR268W, strain sec22, hits give low values",0.99
same,normalized growth,"locus YLR330W, strain CHS5, hits give low values",0.976
same,normalized growth,"locus YLR342W, strain FKS1 (second series), hits give low values",0.998
same,normalized growth,"locus YLR371W, strain rom2, hits give low values",0.957
same,normalized growth,"locus YLR418C, strain cdc73, hits give low values",0.957
same,normalized growth,"locus YML016C, strain PPZ1, hits give low values",0.987
same,normalized growth,"locus YML032C, strain rad52, hits give low values",0.988
same,normalized growth,"locus YML124C, strain tub3, hits give low values",0.957
same,normalized growth,"locus YMR078C, strain ctf18, hits give low values",0.923
same,normalized growth,"locus YMR223W, strain ubp8, hits give low values",0.98
same,normalized growth,[1],0.972
same,normalized growth,"locus YNL067W, strain RPL9B, hits give low values",1.01
same,normalized growth,"locus YNL233W, strain BNI4, hits give low values",1.01
same,normalized growth,"locus YNL250W, strain rad50, hits give low values",0.911
same,normalized growth,"locus YNL271C, strain bni1, hits give low values",0.9 (active)
same,normalized growth,"locus YNL298W, strain CLA4, hits give low values",0.795 (active)
same,normalized growth,"locus YNL307C, strain MCK1, hits give low values",0.95
same,normalized growth,[2],0.993
same,normalized growth,"locus YNR052C, strain pop2, hits give low values",0.971
same,normalized growth,"locus YOL012C, strain htz1",1.06
same,normalized growth,"locus YOL147C, strain pex11, hits give low values",0.955
same,normalized growth,"locus YOR061W, strain CKA2, hits give low values",0.995
same,normalized growth,"locus YOR069W, strain VPS5, hits give low values",0.99
same,normalized growth,"locus YOR136W, strain idh2, hits give low values",0.985
same,normalized growth,"locus YOR144C, strain elg1, hits give low values",0.948
same,normalized growth,"locus YOR184W, strain ser1, hits give low values",0.989
same,normalized growth,"locus YOR316C, strain cot1, hits give low values",0.939
same,normalized growth,"locus YPR119W, strain clb2, hits give low values",0.943
same,normalized growth,"locus YPR141C, strain kar3, hits give low values",0.918
same,normalized growth,"locus YPR163C, strain tif3, hits give low values",0.968
same,normalized growth,"locus YPR167C, strain met16, hits give low values",0.963
same,normalized growth,"strain wtn01, hits give low values",0.972
